91 molecules from PubChem BioAssay AID540333 (Southern Research Specialized Biocontainment Screening …, 2011) can be followed below.

The campaign covered roughly 10,000 compounds. About 320 (3.2%) were called active. This is one part of a sample in which actives are shown more often than they occur. Values without a mark were called inactive. No stated cut-off is given here; in the data, active means CPE inhibition mostly above about 9.1% (no sharp cut-off); inactive means mostly below about 7.2%.

A short description of this assay: Dengue virus cytopathic effect inhibitors, cell-based, CPE readout, HTS (AID 540333). To be noted: Dengue virus CPE inhibition in host cells, at 20 µM; hits give high values. For orientation: Cytopathic effects are the visible damage that an infection or toxin causes in cultured cells.
With `S=C(Nc1ccccc1Cl)N1CCN(Cc2ccccc2)CC1`, the CPE inhibition was 0.465%. Turning to `COC(=O)[C@@]1(Cc2ccc(F)cc2)[C@H]2c3cc(C(=O)N(C)C)n(CCc4ccc(OC)c(Br)c4)c3C[C@H]2CN1C(=O)c1ccccc1`, the CPE inhibition was 21.7% (active). The same measure for `COc1ccc(C(=O)NC(=S)N(CCC(C)C)c2c(N)n(Cc3ccccc3)c(=O)[nH]c2=O)cc1`: 0.675%; for `COc1ccc(NC(=S)Nc2ccc(OCc3ccccc3)cc2)c(OC)c1`: 5.78%; for `CCOc1cccc(OCCOCCN(C)C)c1`: “inactive”.

Take `CCN1C(=O)[C@@H]2[C@@H](c3ccc(SC4CCCCC4)cc3)N3CCC[C@@]3(C(=O)OC)[C@@H]2C1=O`: the CPE inhibition was 0.855%.

For `Cc1cc(C)c(-c2csc(NC(=O)c3n[nH]c(=O)c4ccccc34)n2)c(C)c1`, the CPE inhibition is 2.35%. The same measure for `CN(CC(=O)Nc1ccc(Cl)c(Cl)c1)C(=O)/C=C/c1ccc(F)cc1`: 0.95%; for `CC(=O)c1ccc(NC(=O)CN2C(=O)/C(=C/C=C/c3ccccc3)SC2=S)cc1`: 0.165%; for `CC1CC(=O)N(c2ccc(NCc3ccc(Cl)cc3)c([N+](=O)[O-])c2)C1=O` (stereo unspecified): 0.275%.

Turning to `Cc1ccccc1C(=O)Nc1c2c(nc3ccccc13)CCCC2`, the CPE inhibition entry is “inactive”. As for `O=C(Nc1cc(Cl)ccc1Oc1ccccc1)c1ccc(F)cc1`, the figure is 7.54% (active); as for `O=C(Nc1nc(-c2ccc(Oc3ccccc3)cc2)cs1)C1=COCCO1`, 10.7% (active); as for `COC(=O)c1c(NC(=O)CN2CCC3(O)CCCCC3C2c2ccc(F)cc2)sc(C)c1C` (stereo unspecified), 27.5% (active). The same measure for `CCCOC(=O)c1ccc(NC(=O)c2cc(Cl)ccc2OC)cc1`: 0.345%; for `O=C(COC(=O)CNS(=O)(=O)c1ccc2ccccc2c1)Nc1ccccc1Sc1ccccc1`: “inactive”; for `Cn1cccc1CC(=O)N/N=C/C=C/c1ccccc1`: 0.02%. As for `Cc1ccc(NC(=O)CNc2ccc(Cl)c(Cl)c2)cc1S(=O)(=O)N(C)C`, the CPE inhibition was 20.7% (active). The same measure for `Cn1cnnc1SCC(=O)Nc1cc(S(=O)(=O)N2CCCCCC2)ccc1Cl`: “inactive”. The same measure for `O=Cc1cc([N+](=O)[O-])ccc1N1CCOCC1`: 0.035%. As for `Cc1cccn2c(=O)c(/C=C(\C#N)C(=O)NCc3ccco3)c(N3CCC(C(N)=O)CC3)nc12`, the figure is 0.26%; as for `COc1cccc(N2C(C(C)=O)=NN(c3ccccc3)C2c2ccc(N3CCOCC3)cc2)c1` (stereo unspecified), 2.42%. Turning to `CN(c1cccc(NC(=O)CN(c2cccc(Cl)c2)S(=O)(=O)c2ccc(Cl)cc2)c1)S(C)(=O)=O`, the CPE inhibition was 11.8% (active). The same measure for `O=C(NC(Cc1c[nH]c2ccccc12)C(=O)OCC(=O)c1cccc2ccccc12)c1cccs1` (stereo unspecified): “inactive”; for `COc1cc(C(=O)NCC(c2ccco2)N(C)C)cc(OC)c1OC` (stereo unspecified): 0.055%; for `COc1cc(NC(=O)COC(=O)CC(C)(C)C)c(C)cc1[N+](=O)[O-]`: 0.185%.

For `COc1ccc(-c2cn(-c3ccccc3)c3[n+]2CCS3)cc1`, the CPE inhibition was 7.46%.

Consider `O=S(=O)(c1ccc(-c2csc(Nc3ccc(F)cc3)n2)cc1)N1CCCC1`, for which the CPE inhibition was 2.46%. As for `CC(C(=O)NCC1CCCCC1)N1CCN(S(=O)(=O)/C=C/c2ccccc2)CC1` (stereo unspecified), the figure is 0.61%. The same measure for `O=C(c1cccc(S(=O)(=O)N2CCc3ccccc3C2)c1)N1CCN(c2ccccc2)CC1`: 3%; for `Cc1cccc(CSC(Nc2ccc(F)cc2)=C(C#N)C#N)c1`: 0.46%.

In the case of `C#Cc1ccc([C@@H]2C=C(C(=O)O)O[C@H](OCC)[C@H]2CCCO)cc1`, the CPE inhibition is 1.06%.

As to `N#Cc1cc(NCC2CCCO2)c([N+](=O)[O-])cc1C#N` (stereo unspecified), the CPE inhibition is 0.075%. As for `CCNC(=S)N(CCc1cccc(C)c1)Cc1cc2cc(OC)c(OC)cc2[nH]c1=O`, the figure is 5.32%. The same measure for `COc1ccccc1[C@@H]1C(c2cccc(Cl)c2)=NN(c2ccccc2)[C@H]1C(=O)N1CCOC1=O`: 19.3% (active); for `O=C1[C@@H]2[C@@H]3C[C@@H]([C@H]4ON=C(c5ccc(Cl)cc5)[C@@H]34)[C@@H]2C(=O)N1C1CCCCC1`: 10.9%. Regarding `CCOc1ccc(/C=C/C(=O)Nc2ccccc2C(F)(F)F)cc1`, the CPE inhibition result is “inactive”. With `Cc1ccc(NC(=O)CC(C(=O)O)c2ccccc2)cc1` (stereo unspecified), the CPE inhibition result was “inactive”. The same measure for `O=S(=O)(c1ccc(F)cc1)N1CCN(C(=S)NCc2ccco2)CC1`: 0.8%. In the case of `CC(=O)Nc1ccccc1C(=O)C(=O)Nc1cccc(C(=O)NCc2ccccc2)c1`, the CPE inhibition entry is “inactive”. The same measure for `CCOC(=O)C(C)(C)N(Cc1ccccc1C)S(=O)(=O)c1ccc(Cl)c([N+](=O)[O-])c1`: 7.12%.

`O=c1nc2s/c(=C\c3ccc(-c4ccccc4[N+](=O)[O-])o3)c(=O)n2nc1-c1ccccc1`: the CPE inhibition entry was “inactive”.

Turning to `S=C(NCCc1ccccc1)Nc1ccc(Br)cc1`, the CPE inhibition was 3.17%. As for `CCNc1ccc(C(=O)OCC(=O)NCc2ccc(C)cc2)cc1[N+](=O)[O-]`, the figure is 0.91%; as for `CC(C)Cc1nc(Nc2ccc(S(=O)(=O)N3CCCC3)cc2)c2nnn(Cc3ccccc3)c2n1`, 19.9% (active); as for `COc1ccc(Cl)cc1NC(=O)CNc1ccccc1F`, 0.95%.

As to `Cc1cc(C)nc(NS(=O)(=O)c2ccc(NC(=O)C3(c4ccccc4)CCCC3)cc2)n1`, the CPE inhibition entry was “inactive”.

On to `Cc1ccc(SCCNC(=O)/C=C/c2cccc([N+](=O)[O-])c2)cc1`, for which the CPE inhibition was 6.54%. Take `CC(C)CC(NC(=O)c1ccc(Cl)cc1)C(=O)OCc1cc([N+](=O)[O-])cc2c1OCOC2` (stereo unspecified): the CPE inhibition is 1.44%.

In the case of `CN(CC(=O)Nc1ccc(C#N)cc1)CC(=O)Nc1ccc(N2CCOCC2)cc1`, the CPE inhibition is 0.525%. As for `Cc1ccc2[nH]c(=O)cc(C(=O)OCC(=O)c3ccccc3)c2c1`, the entry is “inactive”; as for `Cc1ccsc1-c1n[nH]c(=S)n1CC(C)C`, “inactive”; as for `Nc1nonc1C(=O)NCCNS(=O)(=O)c1ccc(F)cc1`, “inactive”. For `COc1cccc(NC(=S)NNC(=O)Cn2nc(C(F)(F)F)cc2C)c1`, the CPE inhibition entry was “inactive”. As for `Cc1onc(-c2c(F)cccc2Cl)c1C(=O)NC(=S)NC1CCSC1=O` (stereo unspecified), the figure is 2.61%. The same measure for `CC(=O)c1c(C)[nH]c(C(=O)Nc2nc(-c3ccc(Cl)cc3)cs2)c1C`: 26.9% (active). As for `CCOC(=O)c1c(NC(=O)CSC(=S)N2CCOCC2)sc(C)c1C`, the figure is 0.065%; as for `COc1ccc(CCNC(=O)CC2SC(=NCCc3ccccc3)NC2=O)cc1` (stereo unspecified), “inactive”. On to `N#Cc1c(NC(=S)NC(=O)c2ccccc2)sc2c1CCCC2`, for which the CPE inhibition is 1.09%.

`COc1cc(OC)cc(-c2c(-c3cccs3)c3cc(-c4ccc5[nH]ccc5c4)ccc3n2C)c1`: the CPE inhibition is 4.79%. `CCc1cccc(CC)c1NC(=O)C1CN(S(=O)(=O)c2ccccc2)CCN1S(=O)(=O)c1ccccc1` (stereo unspecified): the CPE inhibition is 1.21%. On to `COc1cc(CN(C2CCCCC2C)S(=O)(=O)c2ccc(S(=O)(=O)NC3CC3)cc2)cc(OC)c1OC` (stereo unspecified), for which the CPE inhibition was 19.9% (active).

Turning to `CCOC(=O)c1cc(-c2ccccc2)sc1NC(=O)C(C)Sc1nnc(N)s1` (stereo unspecified), the CPE inhibition is 19% (active).

In the case of `CC[C@@]12C(=O)N(c3cccc(Cl)c3)C(=O)N1[C@H](c1ccc(Br)cc1)[C@@H]1C(=O)N(C(C)(C)C)C(=O)[C@@H]12`, the CPE inhibition is 23.6% (active).

Turning to `COC(=O)CNC(c1ccccc1)c1cc(Br)ccc1NC(=O)CNC(=O)OCc1ccccc1` (stereo unspecified), the CPE inhibition is 16.5% (active). The same measure for `Cc1ccc(CNC(=O)c2cc(-c3ccccc3)nn2CC2CC(c3cccnc3)=NO2)cc1` (stereo unspecified): “inactive”; for `Cc1ccc(-n2c(C)cc(/C=N\NC(=O)CC(=O)NC(C)C)c2C)cc1`: “inactive”. With `COCCNC(=S)N/N=C(\C)c1ccc2cc(OC)ccc2c1`, the CPE inhibition was 0.1%.

For the molecule `CCOC(=O)CCCNC(=O)COC(=O)[C@@H]1CCCN1S(=O)(=O)c1ccc(Cl)cc1`, the CPE inhibition entry is “inactive”. As for `CCOc1ccc(C(=O)Nc2cc(-c3nc4ccccc4[nH]3)ccc2Cl)cc1[N+](=O)[O-]`, the CPE inhibition entry is “inactive”. On to `CN(c1cccc(NC(=O)CN(c2cccc(Cl)c2)S(=O)(=O)c2ccccc2)c1)S(C)(=O)=O`, for which the CPE inhibition is 3.62%. For `CCn1c(O)c(N=NC(=O)c2ccc(CSc3nncn3C)cc2)c2ccccc21`, the CPE inhibition result was “inactive”. The same measure for `CC(Sc1nnc(-c2ccccc2)c(-c2ccccc2)n1)C(=O)Nc1ncc(Cl)cc1Cl` (stereo unspecified): 0.725%; for `COc1nccnc1NS(=O)(=O)c1ccc(NC(=S)NC(=O)c2ccccc2)cc1`: “inactive”; for `O=C1C(Cc2ccc(Br)cc2)SC(=Nc2ccccc2)N1c1ccccc1` (stereo unspecified): 12.3% (active).

`O=C(Nc1cccc(C(F)(F)F)c1)C(Sc1ncnc2ccccc12)c1ccccc1` (stereo unspecified): the CPE inhibition is 2.71%.

With `Cc1ccc(NC(=O)CSC2=NCCN2)cc1`, the CPE inhibition is 0.905%. Turning to `O=C(CNC(=O)C12CC3CC(CC(C3)C1)C2)N1CCN(S(=O)(=O)/C=C/c2ccccc2)CC1`, the CPE inhibition is 0.155%. As for `Cc1ccc([N+](=O)[O-])cc1S(=O)(=O)N(C(=O)c1ccncc1)c1ccc2oc3c(c2c1)CCCC3`, the figure is 21.1% (active). As for `CCOC(=O)c1c(NC(=O)COC(=O)c2ccccn2)sc2c1CCC2`, the entry is “inactive”.

Consider `CC12CCC(C(=O)N3CCCc4ccccc43)(OC1=O)C2(C)C` (stereo unspecified), for which the CPE inhibition was 0.12%.

As for `COc1ccc([C@@H]2[C@@H]3C(=O)N(C(C)(C)C)C(=O)[C@@H]3[C@]3(C)C(=O)N(c4ccc(C)cc4)C(=O)N23)cc1`, the CPE inhibition result was “inactive”. `Cc1ccc(CN2CCc3c(OCc4ccc(F)cc4)cccc3C2=O)cc1`: the CPE inhibition is 23.2% (active). On to `CC(C)(C)c1ccc(C(=O)N2CCC(=O)N(C(CO)Cc3ccccc3)CC2)cc1` (stereo unspecified), for which the CPE inhibition result is “inactive”. As for `O=C(NCCCN1CCOCC1)c1onc(CSc2ccccn2)c1C(=O)NCCCN1CCOCC1`, the entry is “inactive”; as for `O=C1c2cccc3c(N4CCOCC4)c([N+](=O)[O-])cc(c23)C(=O)N1c1cccc2ccccc12`, “inactive”. With `CCCCNc1c(-c2cccc(-c3ccc(OC)cc3)c2)nc2cc(C)ccn12`, the CPE inhibition result is “inactive”. The same measure for `S=C(NCCCNC(=S)Nc1ccccc1)Nc1ccccc1`: “inactive”. As for `COc1ccc([C@H]2CC(=O)C=C(c3ccccc3)C2)cc1`, the CPE inhibition is 3.05%.

With `O=C(/C=C/c1ccc(Cl)cc1Cl)N(Cc1ccccc1)C1CCS(=O)(=O)C1` (stereo unspecified), the CPE inhibition was 38.5% (active). As for `CCOC(=O)N1CCN(C(=O)COc2cccc3c2CCN(Cc2ccc(F)cc2)C3=O)CC1`, the figure is 0.16%.
